# Screening data (PubChem)
# Most compounds without a hit are left out; they make up all but 3.7% or so of the library.
# ATXN2 expr inh = Primary qHTS for Inhibitors of ATXN expression | HEK-293 ATXN2-luciferase reporter, luminescence, 24 h | Potency, µM (top dose mostly 57 µM), for inactives: at the top dose activity change, negative = inhibition, most hits filed as inhibitors | 360,000 compounds, 0.72% hits | AID 1745845, 2022; also: % is scaled to controls: 0 for no effect and ±100 for the full control effect; nearly all actives have a fitted effect of over 55% in size
#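 ATXN2-luciferase reporter cells (luciferase flanked by upstream and downstream ATXN2 gene portions) were treated 24 h at 37 °C with compounds at up to 57 uM. SteadyGlo luminescence gave expression; GF-AFC fluorescence gave viability.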
# HepG2 tox = qHTS for Inhibitors of TGF-b: Cytotox Counterscreen; HepG2 CAGA-GFP viability, ATP luminescence, 18 h; Potency, µM (highest dose often 46.1 µM), for the others: at the highest dose activity change, negative = cytotoxicity, most hits filed as cytotoxic; 410,000 compounds, 0.76% hits
#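 CellTiter-Glo luminescence gave cytotoxicity after 18 hours at 37 degrees C. The cells were HepG2 CAGA-GFP in 1% FBS DMEM, stimulated with 500 pg/mL TGF-beta after compound addition. %Activity was normalised to no-cell wells (complete cell-killing) and DMSO (no toxicity), and curves were fitted and classified.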
# GLP1R ag = qHTS of GLP-1 Receptor Agonists; HEK293 GLP-1R CRE-luciferase, luminescence, 4-6 h; cells express a hypersensitive GLP-1R form; 380,000 compounds, 0.007% hits; AID 624172, 2012; Potency, µM (doses to about 45.6 µM), inactives show at the top dose activation, hits mostly activators; also: % of control where 0% means no effect
# Target sequence (P43220 whole entry, looked up): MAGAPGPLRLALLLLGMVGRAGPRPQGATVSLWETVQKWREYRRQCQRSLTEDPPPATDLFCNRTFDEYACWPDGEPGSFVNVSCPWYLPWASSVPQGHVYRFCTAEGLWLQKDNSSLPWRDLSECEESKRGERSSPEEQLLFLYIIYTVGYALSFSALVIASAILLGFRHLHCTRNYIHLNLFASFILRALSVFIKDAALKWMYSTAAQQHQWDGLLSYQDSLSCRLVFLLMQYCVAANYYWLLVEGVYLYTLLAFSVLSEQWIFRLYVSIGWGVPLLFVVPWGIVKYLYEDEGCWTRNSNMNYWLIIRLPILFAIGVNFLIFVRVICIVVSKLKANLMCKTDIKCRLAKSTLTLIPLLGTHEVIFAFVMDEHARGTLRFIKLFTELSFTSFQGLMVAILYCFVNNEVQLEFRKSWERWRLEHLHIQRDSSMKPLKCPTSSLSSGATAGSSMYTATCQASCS
# ATXN viability = Viability Counterscreen for Primary qHTS for Inhibitors of ATXN expression. 400,000 compounds, 0.49% hits. S2 cells (HEK-293 line with an ATXN2-luciferase reporter) viability, CellTiter-Fluor protease fluorescence, 24 h. Potency, µM (top dose mostly 56.7 µM), actives largely listed as cytotoxic; also: nearly all actives have a fitted effect of over 40% in size
# TGFb SMAD3 inh = qHTS for Inhibitors of TGF-b; HepG2 CAGA-GFP TGF-b/SMAD3 reporter, GFP fluorescence, 18 h; TGF-beta stimulated, 500 pg/mL final; Potency, µM (titrated, usually from 46.1 µM), inactives show at the highest dose activity, negative = inhibition, hits mostly inhibitors; 410,000 compounds, 1.2% hits; also: % is scaled to controls: 0 for no effect and ±100 for the full control effect; nearly all actives have a fitted effect of over 65% in size
#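 HEPG2 CAGA-GFP, 1000 cells/well; 2 h settle, 37 C; cpd via pin tool; TGF-b 500 pg/mL final; 18 h, 37 C; GFP imaging ex488/em500-530; %Activity normalised to -TGF-b and +DMSO controls; CRC fit, curve class.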
# GLP1R inv ag = qHTS of GLP-1 Receptor Inverse Agonists (Inhibition Mode); Glucagon-like peptide 1 receptor (Homo sapiens), P43220; HEK293 GLP-1R CRE-luciferase, luminescence, 24 h; GLP-1R form is constitutively active; Potency, µM (highest dose often 38.3 µM), for the others: at the highest dose activity change, negative = inhibition, most hits filed as inhibitors; 410,000 compounds, 1.6% hits; AID 624417, 2012; also: % is scaled to controls: 0 for no effect and ±100 for the full control effect; nearly all actives have a fitted effect of over 55% in size
#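 Stable HEK293 clone (constitutively active GLP-1R + cAMP-response luciferase); 200 cells/uL plated, 12 h pre-culture, compound 24 hr, 37 deg C/5% CO2; detection reagent 12 min RT; luminescence.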
# * marks the source's active call; other numbers are inactive results; i = inactive; u = inconclusive; x = not tested or not shown; ! = not confirmed by another sample. Calls follow the shape of the dose curve; as a rule, active = well fitted curve in the direction sought with a large enough effect; inconclusive = small, poorly fitted or top-dose-only effect, or another doubt; inactive = no such curve, though single readings can be large; an effect the other way counts as inactive or inconclusive. Potency is read from the fitted curve at half-maximal effect.
SMILES,ATXN2 expr inh,HepG2 tox,GLP1R ag,ATXN viability,TGFb SMAD3 inh,GLP1R inv ag
COc1ccc(C)cc1NC(=O)COc1cc(=O)n(C)c2ccccc12,2%,10%,-1%,i,3%,16%
Cc1cc(C)c(NC(=O)C(C)N2CCCCCC2)c(C)c1 (stereo not given),x,-8%,-3%,i,-11%,-10%
COCCCNCCOCCOc1ccc(Cl)cc1C(C)(C)C,u,11µM*,-14%,u,20µM*,3.5µM*
COc1ccc([C@H]2C[C@@H](O)[C@H](n3cc(C4CC4)nn3)CN2CC2CCCCC2)cc1,-15%,-42%,6%,i,u,7.9µM*
Cc1cccc2sc(N(CCCN(C)C)C(=O)COc3ccc(Cl)cc3)nc12,-38%,22µM*,9%,i,-25%,u
COc1ccc(OCCn2c(C(C)Oc3ccccc3)nc3ccccc32)cc1 (stereo not given),-21%,-38%,x,i,13µM*,u
Cc1cccc(N2CCN(CCCNC(=O)C3CCCN(c4ncnc5c4nc4n5CCCCC4)C3)CC2C)c1 (stereo not given),25µM*,-21%,9%,18µM*,u,u
O=C(N/N=C/c1ccccc1OC(=O)c1ccc2c(c1)OCO2)c1cccc(F)c1,0%,-29%,0%,u,0%,10µM*
COc1ccc(/C=C2/SC(=S)N(Cc3ccccc3)C2=O)cc1O,5%,-89%,-2%,i,u,u
COc1cc(OC)c(/C=C/c2nc3ccccc3o2)c(OC)c1,x,-37%,x,x,-8%,x
CC(=O)OCC(NC(=O)C(COCc1ccccc1)NC(=O)OC(C)(C)C)C1OC(n2ccc(=O)[nH]c2=O)C(OC(C)=O)C1OC(C)=O (stereo not given),x,-2%,x,x,-11%,x
CC(C)Cc1nc(N2CCC(C(N)=O)CC2)c2nnn(Cc3ccccc3)c2n1,6%,6%,14%,i,3%,-1%
Cc1ccc(-n2cc(CNC(C)c3cnn(C)c3)c(-c3ccc(F)cc3)n2)cc1 (stereo not given),x,7%,16%,i,-23%,u
Cn1c(-c2ccncc2)nc2cc(C(=O)N[C@H]3CCCCNC3=O)cc(NC(=O)C3CCC3)c21,x,x,x,i,x,x
O=C(Nc1ccccc1Cl)C1CCCN(c2ncnc3c2nc2n3CCCCC2)C1 (stereo not given),-26%,-24%,11%,u,-27%,3.2µM*
O=C(Nc1ccccn1)c1onc2c1CCCC2,u,5µM*,-32%,i,0%,2.5µM*
O=C(c1ccc2nc(N3CCCCC3)sc2c1)N1CCN(Cc2ccc3c(c2)OCO3)CC1,-15%,-26%,0%,u,-22%,10µM*
CCc1cc2c(cc3c(=O)n(CC(=O)N4CCN(c5cccc(C)c5C)CC4)nc(CC)n32)s1,x,-11%,x,x,-22%,-2%
COc1cc(C(=O)N2CCc3c([nH]c4ccccc34)C2c2ccc(F)cc2)cc(OC)c1OC (stereo not given),x,-6%,x,x,-24%,u
CCOC(=O)c1c(SCCN2CCCC2)n(-c2ccccc2)c(=S)n(-c2ccccc2)c1=O,22µM*,-47%,-1%,u,u,u
